# Source: PubChem BioAssay AID588347 (National Center for Advancing Translational Sciences (NCATS), 2011)
# The list shows a part of the results. Inconclusive results are not listed. The source made the active and inactive calls. Calls follow the shape of the dose curve; as a rule, active = well fitted inhibition curve with a large enough effect; inconclusive = small, poorly fitted or top-dose-only effect, or another doubt; inactive = no such curve, though single readings can be large or run the other way.
# Target: Histone acetyltransferase KAT2A (Homo sapiens) (UniProt Q92830)
# Sequence (Q92830 whole entry, looked up): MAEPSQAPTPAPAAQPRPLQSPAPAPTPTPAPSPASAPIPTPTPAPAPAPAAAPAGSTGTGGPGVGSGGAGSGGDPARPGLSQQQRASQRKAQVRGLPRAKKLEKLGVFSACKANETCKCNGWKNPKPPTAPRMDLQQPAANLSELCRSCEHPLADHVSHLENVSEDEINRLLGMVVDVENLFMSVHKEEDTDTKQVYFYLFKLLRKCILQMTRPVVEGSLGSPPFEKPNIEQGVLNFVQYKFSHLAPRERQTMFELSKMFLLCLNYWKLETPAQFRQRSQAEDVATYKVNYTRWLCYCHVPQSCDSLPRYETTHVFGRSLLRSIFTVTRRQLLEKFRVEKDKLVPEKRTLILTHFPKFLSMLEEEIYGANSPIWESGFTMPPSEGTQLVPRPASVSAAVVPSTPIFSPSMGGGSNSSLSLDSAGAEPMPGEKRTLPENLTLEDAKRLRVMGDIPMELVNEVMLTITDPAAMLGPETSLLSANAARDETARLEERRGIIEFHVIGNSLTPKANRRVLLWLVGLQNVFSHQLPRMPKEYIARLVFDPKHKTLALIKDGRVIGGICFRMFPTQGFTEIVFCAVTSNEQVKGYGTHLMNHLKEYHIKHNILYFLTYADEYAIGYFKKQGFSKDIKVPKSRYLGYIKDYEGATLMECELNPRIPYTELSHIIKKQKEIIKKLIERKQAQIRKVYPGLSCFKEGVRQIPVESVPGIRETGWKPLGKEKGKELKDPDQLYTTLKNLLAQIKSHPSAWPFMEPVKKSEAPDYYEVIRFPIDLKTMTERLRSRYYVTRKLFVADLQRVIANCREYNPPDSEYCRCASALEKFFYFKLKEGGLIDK
# Assay: qHTS Assay for Inhibitors of GCN5L2: Hit confirmation
# Conditions: GCN5L2 HAT, ThioGlo1 CoA fluorescence, 20 min
# Text: Histone acetyltransferase (HAT) enzymes transfer a […] group from acetyl-coenzyme A to the epsilon-amino group of conserved lysine residues of N-terminal histone tails. Acetylation results in charge neutralization of this positively charged amino acid, decreasing interactions with the […] backbone and making the DNA more accessible for transcription. HATs have been recognized as an emerging drug target for treatment of cancer, diabetes, asthma, chronic obstructive pulmonary disease, cardiac disease, and viral infection. Protein identified with HAT activity include the […] like 2 (GCN5L2, a.ka. Histone acetyltransferase KAT2A) which acetylates histone H3 at Lys9, 14, 18, 13, and to lesser extent histones H4 and H2B. This activates transcription of the gene by modulating chromatin structure and installing the acetyllysine recognition mark for bromodomain-containing coactivator proteins. A quantitative high throughput screen was developed to identify small molecule inhibitors. The assay is based on the principle that it measures formation of reduced CoA with the pro-fluorescent maleimide derivative ThioGlo1 that becomes fluorescent upon reaction with the free thiol of CoA. A large number of artifacts are expected in this primary screen, compounded by the assay format (fluorescent artifacts) and by the high top concentration tested for each substance. […] Yasgar, et al. Compound Management for Quantitative High-Throughput Screening. […] Inglese, et al. Quantitative high-throughput screening: a titration-based approach that efficiently identifies biological activities in large chemical libraries. […]
# To each well of a 1,536w plate, 3ul of GCN5L2 (final concentration 20nM, in 50mM HEPES, 0.1mM EDTA (pH 7.5), 0.01% Tween-20 buffer) are added using a Kalypsys dispenser. […] Plates are read immediately on the ViewLux (PerkinElmer) (Ex340nm/Em540nm) for a 0 min read, incubated for 20 min at room temperature, and read again on the ViewLux with the same settings. The initial read was carried out to identify compounds that are potentially fluorescent.
row,SMILES,Potency
1,O=c1[nH]c2ccccc2n2c(-c3ccccc3)nnc12,6.46 µM (active)
2,CC1=C/C(=N\OS(=O)(=O)c2ccccc2)C=CC1=O,10.2 µM (active)
3,FC(F)(F)C1CCCN(c2nsc3ccccc23)C1 (stereo not drawn),2.89 µM (active)
